# In PubChem BioAssay (NCI):
# About 79,000 compounds went through this panel and 15% of them were active in at least one assay; those are over-represented in the sample as a whole. Unmarked numbers belong to inactive results. Active and inactive are the calls of the source. Cut-off read from the data, not from the text of the source: active = growth inhibition above about 70%; inactive = the rest.
# What was measured:
# [1] = NCI Yeast Anticancer Drug Screen. Data for the rad50 strain (AID 155);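 note: 0% = growth of vehicle-only cultures of the same strain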; settings: S. cerevisiae rad50 strain growth inhibition; at 50.0 µM; active compounds read high
# How it was run: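 Cells are treated with compound, grown, and their growth is then scored against vehicle-only cultures of the same repair-deficient yeast strain.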
# [2] = NCI Yeast Anticancer Drug Screen. Data for the mec2-1 strain (AID 157); settings: S. cerevisiae mec2-1 strain, at 50.0 µM, active compounds read high
# How it was run: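 Compounds were applied to mec2-1 yeast cells. Their growth was then compared with that of vehicle-treated cultures to give growth inhibition.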
# [3] = NCI Yeast Anticancer Drug Screen. Data for the sgs1 mgt1 strain (AID 161);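 note: 0% = growth of cultures given vehicle only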; settings: S. cerevisiae sgs1 mgt1 strain, at 50.0 µM, active compounds read high
# How it was run: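 Yeast cells carrying a defined DNA-repair defect were exposed to test compounds. Growth inhibition was measured relative to vehicle-treated controls.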
# [4] = NCI Yeast Anticancer Drug Screen. Data for the cln2 rad14 strain (AID 165);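 note: 0% = growth equal to vehicle treated cultures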; settings: S. cerevisiae cln2 rad14 strain, at 50.0 µM, active compounds read high
# How it was run: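 Strain: cln2 rad14 yeast, altered in cell cycle control and DNA damage repair. Read-out: growth inhibition vs vehicle.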
# [5] = NCI Yeast Anticancer Drug Screen. Data for the bub3 strain (AID 167); settings: S. cerevisiae bub3 mutant strain, at 50.0 µM, active compounds read high
# How it was run: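 Part of a panel of yeast mutants defective in DNA damage repair or cell cycle regulation. Each strain is grown with compound, and inhibition is calculated relative to solvent-treated cultures.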
# [6] = NCI Yeast Anticancer Drug Screen. Data for the mlh1 rad18 strain (AID 175); settings: S. cerevisiae mlh1 rad18 strain growth inhibition; at 50.0 µM; active compounds read high
# How it was run: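 A repair-deficient yeast strain is exposed to test compound, and growth is scored relative to vehicle-treated controls.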
SMILES,growth inhibition [1],growth inhibition [2],growth inhibition [3],growth inhibition [4],growth inhibition [5],growth inhibition [6]
CC(=O)CC(=O)CCCCCCCCCCCC(=O)CC(C)=O,-5.15%,-15.4%,-5.45%,-0.1%,13.5%,10.4%
CC(C)CCCC(C)C1CCC2C3CC=C4CC(P(=O)(c5ccccc5)c5ccccc5)CCC4(C)C3CCC12C (stereo unspecified),10.3%,-9.9%,-6.05%,-10.5%,5.75%,-12.1%
O=c1oc2ccccc2cc1CCBr,16.4%,11.4%,-6.1%,-3.3%,-9.2%,-8.05%
COC(=O)C1(C)CCCC2(C)C3=CC(O)C4(C(C)C)OC4C3(O)CCC12 (stereo unspecified),-9.4%,-41.6%,-8.15%,5.65%,-21.9%,-8.2%
c1ccc2c3c(ccc2c1)OCCOCCOc1ccc2ccccc2c1-3,76.7% (active),84.8% (active),76.5% (active),8.5%,91.9% (active),86% (active)
O=C(CSCSCC(=O)Nc1ccc(C2=NCCN2)cc1)Nc1ccc(C2=NCCN2)cc1,35%,18.4%,36.6%,-6.1%,17.9%,19.9%
O=C(Nc1cc(Cl)ccc1Cl)Oc1c(Cl)cc(Cl)c(Cl)c1[N+](=O)[O-],10.2%,-37.1%,29.1%,-33.8%,-0.55%,15.8%
CSC(C1c2ccccc2N(C)C2=NC(=O)N(C)C(=O)C21Cl)S(=O)(=O)c1ccc(C)cc1 (stereo unspecified),50.2%,12.2%,27.4%,35.7%,45.4%,51.3%
CCc1nc2c([nH]1)C(=O)c1ccccc1C2=O,68.1%,19.2%,44.2%,9.25%,18.7%,42%
c1cc2c3c(cccc3c1)C1C2C2c3cccc4cccc(c34)C12 (stereo unspecified),-11.6%,18.2%,7.35%,-2.7%,3.9%,0.05%
Brc1cc(Br)c2c(c1)CN(C1CCCCC1)CO2 (tested in a mixture with another compound),-0.15%,3.85%,-0.4%,-18.9%,-1.6%,-7.45%
O=[N+]([O-])c1ccc2[nH]c(=S)n(/C=C(/c3ccccc3)S(=O)Cc3ccccc3)c2c1 (stereo unspecified),-2.45%,-22.6%,-18.7%,-3.15%,-12%,-5.15%
Nc1nc(N)nc(-c2ccco2)n1,-15.1%,-6.6%,-27.1%,-81.8%,-0.85%,-5.2%
Cn1c(=O)c2c(nc(N3CCOCC3)n2CCCNCC(O)c2ccc(O)c(O)c2)n(C)c1=O (stereo unspecified),-40.9%,4.3%,-13.2%,-29.9%,-2.1%,-21.6%
Oc1ccc(Br)cc1/C=N\NC(=S)Nc1ccc2cn[nH]c2c1,47.1%,23.9%,47.8%,24.9%,2.1%,40.4%
Cn1cnc(=O)c2n[nH]nc21,3.95%,16.6%,-1.1%,-1.45%,-11.4%,0.65%
c1ccc2c(c1)CCc1c-2n[nH]c1-c1[nH]nc2c1CCc1ccccc1-2,-12.1%,-10%,-1.3%,-21.9%,-26.2%,-5%
CC[O-].CC[O-].O=C1C=C([O-])C(=O)c2ccccc21.O=C1C=C([O-])C(=O)c2ccccc21.[Ti+4],17.3%,14.3%,15.4%,26.2%,30.4%,4.9%

SMILES,growth inhibition [1],growth inhibition [2],growth inhibition [3],growth inhibition [4],growth inhibition [5],growth inhibition [6]
CC(=O)N1C(Nc2ccccn2)CCN1c1ccccc1 (stereo unspecified),-30.9%,-45.3%,-21.4%,16.6%,7.9%,-23.2%
c1ccc(N=C2SC(=NC3CCCCC3)N(C3CCCCC3)C2=Nc2ccccc2)cc1,3.35%,-18.9%,-0.05%,9.1%,-4.9%,-29.3%
O=C(NCCCCCCNC(=O)C1CCCNC1)C1CCCNC1 (stereo unspecified),19.1%,-11.7%,13.8%,15.8%,15.4%,12.8%
CN1NC2=NCCN=C3NN(C)C(=NCCN=C1S2)S3,-6.5%,-10.1%,-43.3%,9.15%,-44.1%,-36.2%
O=S(=O)(O)C(O)c1ccccc1 (stereo unspecified),1.25%,-2.85%,-8.85%,-10.9%,-15.1%,-6.2%
OCC(I)CO,15.8%,3.45%,16.9%,1.45%,1.7%,16.6%
COc1ccc(CCc2ccc(OC)c(OCc3ccccc3)c2)cc1COc1ccccc1,41.9%,0.45%,22.1%,3.85%,-1.8%,5.95%
CC1c2nc(N)nc(N)c2CN1C(=O)c1ccccc1 (stereo unspecified),3.25%,-5.7%,-18.9%,-13.6%,-8.85%,-0.85%
COc1nc(NC2OCC(O)C(O)C2O)c(C(C)=O)c(=O)n1C (stereo unspecified),3.5%,-2.65%,7.05%,-0.25%,-19.4%,-0.7%
CC(C)N(C(=O)C12C3C4C5C3C1(C#N)C5C42)C(C)C (stereo unspecified),10.1%,6.95%,12.1%,5.95%,2.35%,-9.45%
CC(C)(C)/[N+]([O-])=C/C1(C2(/C=[N+](\[O-])C(C)(C)C)Cc3ccccc3C2=O)Cc2ccccc2C1=O (stereo unspecified),29.8%,3.75%,3.05%,15.6%,7.15%,31.9%
OC1C/C=C/CCCCC1 (stereo unspecified),-11%,-5.75%,-3.55%,1.95%,3.3%,-4.4%
CC(O)CN1c2ccccc2Sc2ccc(Cl)cc21 (stereo unspecified),19.2%,10.9%,3.35%,17.1%,-4.9%,12.8%
N#C/C(=C\c1c2ccccc2c(Cl)c2ccccc12)C(N)=S,34.2%,24.9%,45.1%,7.55%,15.4%,24.4%
O=C1NN2CCN=C2c2ccccc21,-60.5%,-30%,-22.7%,-16.4%,-6.5%,-16.4%
COc1cc(CCNC2=CC(=O)c3ncccc3C2=O)ccc1O,31.6%,34%,-8.25%,4.95%,5.8%,14.3%
CC(=O)NCCc1ccc(Cl)c(Cl)c1,13.6%,-4.25%,-5.95%,-0.6%,3.35%,-3.3%
C=C(CCC(Cl)C(COS(=O)(=O)c1ccc(C)cc1)OC(CCCO[Si](c1ccccc1)(c1ccccc1)C(C)(C)C)OCC)[Si](C)(C)C (stereo unspecified),68.2%,65.7%,60.6%,69.1%,73% (active),58.4%
